Assay outcomes: PubChem BioAssay, National Center for Advancing Translational Sciences (NCATS)
An excerpt weighted towards active compounds, which were near 15% of everything screened.
VP16 counter: VP16 counterscreen qHTS for inhibitors of ROR gamma transcriptional activity; Drosophila S2 Gal4-VP16 UAS-luciferase, luminescence, 20 h; Potency, µM (doses to about 53.6 µM), for inactives: at the top dose activity, negative = inhibition, actives largely listed as inhibitors; hit rate 3.5% among 310,000;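 also: Gal4-VP16 expression switched on by copper sulfate through the metallothionein promoter; nearly all actives have a fitted effect of over 50% in size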
ALOX12 inh: Primary qHTS assay for inhibitors of human arachidonate 12S-lipoxygenase (ALOX12): Round 2. Polyunsaturated fatty acid lipoxygenase ALOX12 (Homo sapiens), P18054. purified 12hLO, xylenol orange hydroperoxide absorbance. Potency, µM (titrated, usually from 108 µM), inactives show top-dose activity change, negative = inhibition, actives largely listed as inhibitors. hit rate 1.1% among 580,000. AID 1671190, 2021
Target sequence (P18054 whole entry, looked up): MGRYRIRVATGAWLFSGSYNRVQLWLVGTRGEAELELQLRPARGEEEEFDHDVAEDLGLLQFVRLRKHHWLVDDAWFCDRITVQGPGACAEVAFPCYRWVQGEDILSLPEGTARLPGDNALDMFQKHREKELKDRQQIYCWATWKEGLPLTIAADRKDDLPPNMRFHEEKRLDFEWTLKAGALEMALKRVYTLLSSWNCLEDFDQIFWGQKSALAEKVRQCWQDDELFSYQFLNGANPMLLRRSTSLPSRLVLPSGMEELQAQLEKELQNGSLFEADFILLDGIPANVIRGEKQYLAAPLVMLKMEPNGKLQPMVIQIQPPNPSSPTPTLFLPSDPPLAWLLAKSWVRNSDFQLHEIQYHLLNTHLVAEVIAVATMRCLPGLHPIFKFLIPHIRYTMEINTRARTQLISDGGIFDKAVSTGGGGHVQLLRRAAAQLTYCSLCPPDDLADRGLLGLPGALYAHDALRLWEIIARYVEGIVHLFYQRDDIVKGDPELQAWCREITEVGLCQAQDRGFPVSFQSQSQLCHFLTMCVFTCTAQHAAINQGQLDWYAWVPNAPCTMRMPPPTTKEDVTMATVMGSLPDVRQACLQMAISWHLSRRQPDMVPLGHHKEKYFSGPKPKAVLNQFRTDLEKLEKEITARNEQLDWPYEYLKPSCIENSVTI
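Purified human 12hLO at 150 nM in 25 mM Hepes, 0.01% Triton X-100, pH 7.0, preincubated 15 min at room temperature with compound. Reaction started with 40 uM arachidonic acid, 30 min at room temperature. Hydroperoxide measured by Fe-xylenol orange, 573/405 nm absorbance ratio.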
RORgamma inh: qHTS for inhibitors of ROR gamma transcriptional activity | Nuclear receptor ROR-gamma (Mus musculus), P51450 | Drosophila S2 Gal4-RORgamma UAS-luciferase reporter, 20 h | Potency, µM (series often up to 53.6 µM), inactives show at the highest dose activity change, negative = inhibition, most hits filed as inhibitors | hit rate 5.4% among 310,000 | AID 2551, 2010; also: nearly all actives have a fitted effect of over 60% in size
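Stable Schneider cell line, Gal4 DNA-binding domain fused to ROR gamma, UAS-luciferase. Cmpd 1 hr RT → CuSO4 700 uM final → 20 hr RT → luciferase reagent 10 min → luminescence.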
TDP1 cell CPT: qHTS for Inhibitors of human tyrosyl-DNA phosphodiesterase 1 (TDP1): qHTS in cells in presence of CPT; hit rate 12% among 420,000; Potency, µM (doses to about 46.2 µM), for the others: at the top dose activity change, negative = growth inhibition, usual class: inhibitors; chicken DT40 Tdp1-/-;hTDP1 cells + 20 nM CPT, ATP luminescence, 48 h; also: nearly all actives have a fitted effect of over 55% in size
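Chicken DT40 Tdp1-/- cells stably complemented with human TDP1 were seeded at 400 cells/well in medium containing 20 nM camptothecin, exposed to pin-transferred compounds, and grown at 37 °C for at least 48 hr. Viability was read as ATP luminescence.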
DT40 TDP1 no CPT: qHTS for Inhibitors of human tyrosyl-DNA phosphodiesterase 1 (TDP1): qHTS in cells in absence of CPT; Potency, µM (highest dose often 46.2 µM), without a hit: at the highest dose activity change, negative = growth inhibition, usual class: inhibitors; DT40 Tdp1-/- hTDP1 cells, no CPT, ATP luminescence, 48 h; AID 686978, 2013; hit rate 15% among 420,000; also: nearly all actives have a fitted effect of over 55% in size
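DT40 Tdp1-/-;hTDP1 cells, no CPT (DMSO vehicle only), 400 cells/well; compounds pin-transferred; ≥48 hr, 37 °C; CellTiter-Glo 30 min RT dark, luminescence read.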
ELG1 DNA repair: qHTS screen for small molecules that inhibit ELG1-dependent DNA repair in human embryonic kidney (HEK293T) cells expressing luciferase-tagged ELG1; HEK293T ELG1-luciferase reporter, luminescence, 16 h; DNA damage induced by 5-fluorouridine; Potency, µM (series often up to 46.1 µM), for inactives: at the highest dose activity change, negative = inhibition, hits mostly inhibitors; hit rate 2.3% among 330,000; also: nearly all actives have a fitted effect of over 55% in size
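5-Fluorouridine DNA damage + compound/DMSO, 2,000 cells/well, 16 h, 37 °C/5% CO2. ONE-Glo, 30 min RT, luminescence. Readout = decrease in reporter signal.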
* hit, by the source's call; ? = inconclusive; . = no result given; ! = not active in a repeat; [ ] = dose if it differs, or a comment. Calls follow the shape of the dose curve; as a rule, active = well fitted curve in the direction sought with a large enough effect; inconclusive = small, poorly fitted or top-dose-only effect, or another doubt; inactive = no such curve, though single readings can be large; an effect the other way counts as inactive or inconclusive. % is scaled to controls: 0 for no effect and ±100 for the full control effect; potency is read from the fitted curve at half-maximal effect.

SMILES	VP16 counter	ALOX12 inh	RORgamma inh	TDP1 cell CPT	DT40 TDP1 no CPT	ELG1 DNA repair
CCCOc1ccc2oc(=O)c3c(c2c1)CCCN3C(=O)CN1CCN(c2ncccn2)CC1	7%	0%	17%	18µM*	?	6%
Cc1ccccc1N1CCN(c2ccc(NC(=O)C3CCCCC3C(=O)O)cc2)CC1 (configuration not stated)	2%	-14%	?	?	9.2µM*	?
Cc1cc(Cl)ccc1OCCCC(=O)NNC(=O)c1ccncc1	.	4%	.	-5%	3%	21%
COc1ccc(-n2c(C)c(C)c3c2ncn2nc(-c4cccs4)nc32)cc1	.	18%	.	.	.	.
Cc1ccc(NC(=O)CSc2nc(-c3cccs3)cc(C(F)(F)F)n2)cc1C	.	-19%	.	7.3µM*	5.8µM*	.
COc1ccc2c(c1)CCc1c(C(=O)Nc3cc(C)n(Cc4ccc(Cl)cc4)n3)noc1-2	11%	14%	11%	?	?	-1%
CCN1CCN(C(C)CNC(=O)NCc2csc(C)n2)CC1 (configuration not stated)	.	2%	.	.	.	.
COc1cc(CNc2nc(C)c([N+](=O)[O-])c(C)c2C#N)cc(OC)c1OC	?	-10%	?	21µM*	18µM*	7.3µM*
CN1CCN(C(=O)C2=C[C@H](c3ccc(C(F)(F)F)cc3)C[C@H](OCc3ccc(CO)cc3)O2)CC1	-5%	4%	11%	23µM*	?	14%
Cc1cc(C)c(C(=O)Oc2c(C)cccc2C)c(C)c1	.	1%	.	.	.	.
CCCCCc1cc(=O)oc2c(C(CCN3CCN(c4ccccc4)CC3)c3ccc(N(C)C)cc3)c(OC)cc(OC)c12 (configuration not stated)	3%	-5%	-6%	21µM*	?	?
Cn1c(=O)c2c(nc(N3CCCCC3)n2CC(O)CO)n(C)c1=O (configuration not stated)	.	7%	.	.	.	.
O=C(NCCn1cc(SCc2ccccc2)c2ccccc21)c1cccs1	.	?	.	15µM*	7.3µM*	.
Cc1cc(C(=O)CSc2nncs2)c(C)n1Cc1ccco1	?	2%	-31%	-17%	12µM*	?
CCCN(CC(=O)Nc1ccccc1C)S(=O)(=O)c1cccc2cc(C)cnc12	.	0%	.	.	.	.
COc1ccccc1N(C)S(=O)(=O)c1ccc(C(=O)N(C)Cc2ccc(Cl)s2)cc1	.	-11%	.	23µM*	15µM*	?
O=C(COc1cccc(-n2cnnn2)c1)NC1CCCC1	.	12%	.	.	.	.
O=C(NCc1ccc(F)cc1Cl)C1CCN(C(=O)c2ncn3c2COC(c2ccccc2)C3)CC1 (configuration not stated)	.	27%	.	.	.	.
CC(=O)N1CCC(N2CC[C@H](c3nnc(-c4ccco4)o3)C2)CC1	.	-1%[176 µM]	.	.	.	.
COC(=O)C1=C(C)N(Cc2ccccc2)C(=NCC2CC2)N[C@H]1c1ccccc1	-7%	?	?	21µM*	23µM*	2%
COc1ccc(/C=C/C(=O)NC(=S)NN2CCCCC2c2cccnc2)cc1OC (configuration not stated)	16µM*	-15%	13µM*	0%	-22%	-15%
COc1ccc(C)cc1NC(=O)CCc1c(C)nn(-c2ccc(N3CCCCC3)nn2)c1C	-1%	15%	12%	?	26µM*	?
CC(C)(C)c1ccc(C(=O)N2CCC(NC(=O)c3ccccc3)CC2)cc1	8%	10%	-11%	15µM*	?	-10%
